# Results as given in PubChem BioAssay AID720554 (ICCB-Longwood Screening Facility, Harvard Medical School, 2013).
# The whole screen tested about 12,000 compounds, of which about 45 (0.4%) were called active. No stated cut-off is given here; in the data, active means inhibition mostly above about 83% (no sharp cut-off); inactive means mostly below about 52%. What follows is part of a selection rich in actives, with near analogues and random picks from the rest.
# Experiments:
# [1] = BmaI1 acyl-homoserine lactone synthase inhibition – biochemical, fluorescence intensity, with counterscreen (AID 720554); settings: BmaI1 enzyme assay, measured here: counterscreen fluorescence % control, concentration not given here
# [2] = system: acyl-homoserine lactone synthase BmaI1 (Burkholderia mallei ATCC 23344); experiment: as above; settings: BmaI1 enzyme assay, stronger effect = higher value, concentration not given here
Compound,inhibition [1],inhibition [2]
CC1Cc2ccccc2N1CC(=O)NCc1ccc2c(c1)OCO2 (stereo not given),-28%,48% (inactive)
COc1ccccc1C(=O)NC(=O)CSc1cccc[n+]1[O-],10%,16.5% (inactive)
Cc1ccc2nc(N3CCCC3)nc(-c3ccccc3)c2c1,2.5%,3% (inactive)
Cc1cc(O)c(CN2CC=C(c3ccccc3)CC2)cc1C(C)C,-16%,-85.5% (active)
N#CC1=C(N)N(c2ccccc2)C(=O)C1,0%,-10.5% (inactive)
CCN(C(=O)CSc1nnc(-c2ccccc2)c(-c2ccccc2)n1)C1CCS(=O)(=O)C1 (stereo not given),-2.5%,6% (inactive)
O=C(O)c1ccc(NNC(=S)NCC2CCCO2)cc1 (stereo not given),-33%,-78.5% (inactive)
CCc1ccc(C2=Nn3c(nnc3-c3cccc(S(=O)(=O)N(CC)CC)c3)SC2)cc1,3%,21% (inactive)
CN=c1scc(-c2ccccc2)n1/N=C/c1ccsc1,-7%,6% (inactive)
Oc1ccc(/C=N/n2c(-c3ccco3)csc2=Nc2ccc(F)cc2F)c(O)c1,19%,34% (inactive)
COC(=O)c1c(C)[nH]c(=O)[nH]c1=S,1.5%,-6.5% (inactive)
O=C1CCC(C(=O)NC2CCCCCC2)=NN1,11%,18.5% (inactive)
Cc1c(CN2CC=C(c3ccccc3)CC2)c(=O)n(-c2ccccc2)n1C,-2.5%,9% (inactive)
COc1ccc2c(CN3CC=C(c4ccccc4)CC3)cc(=O)oc2c1,8%,4.5% (inactive)
CCN(CC)c1ccc(N=CN2CCOCC2)cc1,-31%,53% (inactive)
Cc1nn(-c2ccccc2)c2c1CC(C#N)(c1ccccn1)C1CCCN21 (stereo not given),3%,10% (inactive)
O=C1c2ccccc2S(=O)(=O)N1Cc1cc(=O)[nH]c(=O)[nH]1,-2.5%,-1% (inactive)
CC1=C/C(=N\NC(=O)COc2ccc(C#N)cc2)CC(C)(C)C1,2%,9% (inactive)
Cc1ccc(C2=NN(C(=O)CSc3ccc4c(c3)OCCO4)C(c3ccco3)C2)cc1 (stereo not given),0%,7.5% (inactive)
CCn1c(-c2ccccc2)c(C(=O)CN2CCN(C)CC2)c2ccccc21,2.5%,38% (inactive)

Compound,inhibition [1],inhibition [2]
Cc1ccc(C(=O)NCCN2C(=O)S/C(=C\c3ccc(F)cc3)C2=O)cc1NC(=O)c1ccco1,-9.5%,6.5% (inactive)
Cc1ccccc1-n1cc[nH]c1=S,4.5%,23.5% (inactive)
COc1cccc(-n2c(SC3CCOC3=O)nc3ccccc3c2=O)c1 (stereo not given),13.5%,14.5% (inactive)
O=C(CCc1nc2ccccc2o1)Nc1cccc(-n2cnnn2)c1,6.5%,16.5% (inactive)
O=C(OCC(=O)N1CCC(Cc2ccccc2)CC1)c1ccc(O)cc1,-7.5%,2.5% (inactive)
COc1ccc(C(=O)OCc2ccccc2F)c(OC)c1OC,12.5%,0% (inactive)
Cc1csc(C(C#N)C(=O)CSc2ccc3c(c2)OCCO3)n1 (stereo not given),0%,16% (inactive)
O=C(c1cc(-c2ccccc2)nn1-c1ccccc1)N(C1CC1)C1CCS(=O)(=O)C1 (stereo not given),2%,7% (inactive)
Nc1ccc(S(=O)(=O)CCSS(=O)(=O)c2ccc(N)cc2)cc1,0.5%,88% (active)
N#Cc1ccc(CSc2nncn2-c2ccccc2)cc1,-2%,-5.5% (inactive)
Cc1cccc(OCc2nnc3n2-c2ccccc2SC3)c1,-6.5%,-1.5% (inactive)
Oc1ccc(/C=N/NC(=S)Nc2ccc(Cl)cc2Cl)c(O)c1O,15.5%,84% (active)
CC(=O)Nc1ccc(/C=N/N2C(=O)c3ccccc3C2=O)cc1,14.5%,13% (inactive)
COC(=O)C1=C(C)NC(C)=C(C(=O)OC)C1C(=O)OCC(=O)Nc1cccc2nsnc12,-2%,-15% (inactive)
Cn1c(CC(N)=S)nc2ccccc21,17%,92.5% (active)
Cc1ccc(Cn2c(=S)[nH]c3ccccc32)cc1,3%,97% (active)
CC(=O)NS(=O)(=O)c1ccc(N)cc1,9.5%,-0.5% (inactive)
Cc1cc(C)nc(SC2=C(Nc3ccc(O)cc3)C(=O)N(Cc3ccccc3)C2=O)n1,26.5%,86.5% (active)
CN1CCN(C(c2ccccn2)c2c(-c3ccccc3)n(O)c3ccccc23)CC1 (stereo not given),17%,105% (active)
O=C(CSc1nc2ccccc2c(=O)n1C1CCCC1)Nc1ccc2c(c1)OCCO2,6%,28% (inactive)

Compound,inhibition [1],inhibition [2]
Cn1c(-c2ccco2)n[nH]c1=S,80%,96.5% (inactive)
Sc1ccc2c(c1)OCCCO2,3.5%,38% (inactive)
O=C(COC(=O)/C=C/c1ccco1)Nc1cccc(C(F)(F)F)c1,-1%,0.5% (inactive)
Cc1csc(=Nc2ccccc2F)n1/N=C/c1ccncc1,-3%,89% (active)
CN(C)C(CNC(=O)c1ccc2ncsc2c1)c1cccs1 (stereo not given),13%,18% (inactive)
CCC(C)N=C1NC(=O)C(CC(=O)NCc2ccccc2)S1 (stereo not given),8.5%,10.5% (inactive)
Cc1ccccc1CSCc1nc(N)nc(Nc2ccccc2C)n1,4%,7% (inactive)
FC(F)(F)c1nc(NNC(=S)NCC2CCCO2)c2ccccc2n1 (stereo not given),25%,100% (active)
FC(F)Oc1ccc(NC(=S)NC2CCCC2)cc1,-10.5%,-12.5% (inactive)
CC1(C)CC(NCc2cc(Cl)c3c(c2)OCCCO3)CC(C)(C)N1,4.5%,10% (inactive)
Cc1noc(C)c1COc1ccc(C(=O)OCC(N)=O)cc1,3%,14% (inactive)
CCN(CC)C(=S)SSC(=S)N(CC)CC,-13.5%,96% (active)
CC1Sc2ccc(C(=O)Oc3ccc4c(c3)OCO4)cc2NC1=O (stereo not given),2%,35.5% (inactive)
Cc1ccc(S(=O)(=O)NCC(=O)OC2CCOC2=O)cc1 (stereo not given),4%,-3% (inactive)
Nc1nc(N)c2nc(-c3ccccc3)c(N)nc2n1,21%,5% (inactive)
Cc1ccc(NNC(=S)NCC2CCCO2)c(C)c1 (stereo not given),6.5%,10% (inactive)
Cc1ccc(NC(=O)Nc2ccc(N(C)C)cc2)cc1,3.5%,98.5% (active)
O=C1c2ccccc2C(=O)N1/N=C/c1ccc(-c2ccccc2Br)o1,2.5%,4.5% (inactive)
COc1ccc(N(C)S(=O)(=O)c2cccc(C(=O)Nc3ccc(N4CCN(C)CC4)cc3C)c2)cc1,11.5%,9% (inactive)
Cc1nc2ccc(NC(=O)C3CCCC3)cc2s1,12.5%,14% (inactive)
